We go through 28 molecules from PubChem BioAssay (Tox21).

Each structure is given as a SMILES string. Records with an inconclusive call do not appear. Activity calls are given as the source filed them. Unless noted, calls follow the shape of the full dose curve.

The nature of assay [1]: qHTS assay to identify small molecule antagonists of the vitamin D receptor (VDR) signaling pathway - cell viability counter screen (AID 743225; active = well fitted curve in the direction sought with a large enough effect in the repeat runs; an effect the other way counts as inactive or inconclusive; also: nearly all actives have a fitted effect of over 50% in size; also: potency is read from the fitted curve at half-maximal effect). In outline: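 Cytotoxicity toward the VDR-bla HEK 293T line was scored by ATP-based CellTiter-Glo luminescence, read in the wells already used for the beta-lactamase readout after 16 h compound treatment under 3 nM 1-alpha,25-dihydroxyvitamin D3 stimulation.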
(Quantitative high-throughput screening tests each substance at several concentrations.)

Assay [2] can be described thus: qHTS assay to identify small molecule agonists of the NFkB signaling pathway - cell viability counter screen (AID 1159515). Also: nearly all actives have a fitted effect of over 55% in size. Also: potency is read from the fitted curve at half-maximal effect. The procedure, abridged:
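Read by CellTiter-Glo luminescence (30 min, room temperature) in the wells also used for the beta-lactamase FRET read. ME-180 NFkB-bla cells at 2,000 per well were plated overnight, then exposed to compound for 5 hr at 37 C.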

The nature of assay [3]: qHTS assay to identify small molecule agonists of the endoplasmic reticulum stress response signaling pathway - cell viability counter screen (AID 1159517). Also: nearly all actives have a fitted effect of over 50% in size. Also: potency is read from the fitted curve at half-maximal effect. The procedure, abridged: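 Cytotoxicity of test compounds toward ESRE-bla HeLa cells was assessed after 5 hr exposure. The luminescent CellTiter-Glo signal was measured 30 min after reagent addition.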
The nature of assay [4]: qHTS assay to identify small molecule antagonists of the retinoid-related orphan receptor gamma (ROR-gamma) signaling pathway - cell viability counter screen (AID 1159520; active = well fitted curve in the direction sought with a large enough effect in the repeat runs; an effect the other way counts as inactive or inconclusive; also: nearly all actives have a fitted effect of over 50% in size; also: potency is read from the fitted curve at half-maximal effect). The procedure, abridged:
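Tet-on ROR gamma CHO cells (1,000/well) were plated 4 hr, given compounds in DMSO for 2 hr at 37 C, then induced with 1 uM final doxycycline for 16 hr. Viability was read as ATP by CellTiter-Glo luminescence after 30 min.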

The nature of assay [5]: qHTS assay to identify small molecule agonists of the AP-1 signaling pathway - cell viability counter screen (AID 1159525). Also: nearly all actives have a fitted effect of over 55% in size. Also: potency is read from the fitted curve at half-maximal effect. The procedure, abridged:
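Each titration point was normalised to DMSO and tetra n-octyl ammonium bromide controls. The read was Cell Titer Glo luminescence after 30 min at RT, following 5 h compound exposure of ME-180 AP-1-bla cells at 37 °C.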

The nature of assay [6]: qHTS assay to identify small molecule agonists of the RXR signaling pathway - cell viability counter screen (AID 1159529; active = well fitted curve in the direction sought with a large enough effect in the repeat runs; an effect the other way counts as inactive or inconclusive; also: nearly all actives have a fitted effect of over 50% in size; also: potency is read from the fitted curve at half-maximal effect). The procedure, abridged: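 Tox21 10K compounds were tested for cytotoxicity against GeneBLAzer RXR-alpha HEK 293T cells grown in 2% charcoal-stripped FBS. Exposure lasted 16 hr at 37 C, 5% CO2; viability read by CellTiter-Glo luminescence.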
The target of assay [7] is Nuclear receptor ROR-gamma (Homo sapiens) (UniProt P51449). Briefly: qHTS assay to identify small molecule antagonists of the retinoid-related orphan receptor gamma (ROR-gamma) signaling pathway (AID 1159521; active = well fitted curve in the direction sought with a large enough effect in the repeat runs; an effect the other way counts as inactive or inconclusive; also: nearly all actives have a fitted effect of over 50% in size; also: potency is read from the fitted curve at half-maximal effect). The procedure, abridged: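 Readout: ONE-Glo luciferase luminescence, 30 min at room temperature. System: Tet-on RORγ CHO, RORE-LUC. Sequence: compound 2 h, doxycycline 1 uM final, 16 h at 37 C.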

Assay [8] in a line: qHTS assay to identify small molecule agonists of the AP-1 signaling pathway (AID 1159526).
Assay [9] has as its target Retinoic acid receptor RXR-alpha (Homo sapiens) (UniProt P19793). Briefly: qHTS assay to identify small molecule agonists of the RXR signaling pathway (AID 1159527). Also: nearly all actives have a fitted effect of over 35% in size. The procedure, abridged:
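Reporter activation is measured as beta-lactamase activity via FRET substrate cleavage (emission 460/530 nm) in HEK 293T cells expressing an RXR-alpha-driven bla construct, following 16 hr compound exposure at 37 C.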

Chain of Retinoic acid receptor RXR-alpha (Homo sapiens) (P19793 whole entry, looked up): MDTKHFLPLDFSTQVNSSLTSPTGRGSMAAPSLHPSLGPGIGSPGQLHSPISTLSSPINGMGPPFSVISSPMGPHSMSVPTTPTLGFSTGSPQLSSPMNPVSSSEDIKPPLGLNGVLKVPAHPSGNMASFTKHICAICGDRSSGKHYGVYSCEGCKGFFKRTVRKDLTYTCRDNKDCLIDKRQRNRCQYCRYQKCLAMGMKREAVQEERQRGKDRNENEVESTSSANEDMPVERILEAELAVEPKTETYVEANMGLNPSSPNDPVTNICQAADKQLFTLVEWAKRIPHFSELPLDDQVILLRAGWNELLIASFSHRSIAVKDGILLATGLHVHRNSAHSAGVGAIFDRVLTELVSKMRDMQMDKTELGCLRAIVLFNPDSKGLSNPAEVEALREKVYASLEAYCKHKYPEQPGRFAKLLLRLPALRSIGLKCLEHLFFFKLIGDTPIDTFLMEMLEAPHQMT

`CCCCCCCCCCCCCC[P+](CCCCCC)(CCCCCC)CCCCCC` (tested in a mixture with another compound): the Potency is 2.75 µM (active) in assay [1]; 17.4 µM (active) in assay [2]; 17.4 µM (active) in assay [3]; 15.4 µM (active) in assay [4]; 21.9 µM (active) in assay [5]; 9.77 µM (active) in [6].

Take `Cc1c(Cl)c(=O)oc2cc(OP(=O)(OCCCl)OCCCl)ccc12`: the Potency entry in assay [1], in assay [2], in assay [4], in [7], in assay [5] and in assay [8] was “inactive” each time. Moreover, the Potency result in [6] is “inactive”. Besides, the outcome in assay [9] was inactive.

For the molecule `CC(C)(O)c1cnn2c(-c3ccc(F)c(-c4c(F)cccc4C#N)c3)cnc2n1`, the Potency entry in assay [2], in [3] and in assay [5] was “inactive” each time. For the same molecule, the Potency in [7] is 61.1 µM (active).

With `c1ccc2cc3c(cc2c1)-c1cccc2cccc-3c12`, the Potency entry in assay [1], in assay [2], in [3], in assay [4], in [5] and in assay [6] was “inactive” each time.

Regarding `CCCN(CCC)c1c([N+](=O)[O-])cc(S(N)(=O)=O)cc1[N+](=O)[O-]`, the Potency in assay [1] is 11.7 µM (active); in [2], 52.2 µM (active); in assay [3] it was 52.2 µM (active); in assay [4] it was 54.5 µM (active); in assay [5] it was 43.6 µM (active); in [6], 43.6 µM (active).

Consider `CC1CCC(C(C)C)C(OC(=O)c2ccccc2N)C1` (centres undefined), for which the Potency in assay [1] was 38.4 µM (active); in assay [2] it was 34.2 µM (active); in [3], 43 µM (active); in assay [4], 53.7 µM (active); in assay [5] it was 38.4 µM (active); in assay [6] it was 17.1 µM (active).

For the molecule `S=C=Nc1cccc2ccccc12`, the Potency result in assay [1] and in [4] was “inactive” throughout. For the same molecule, the values for the Potency in [2], in [3] and in [5] were 21.7 µM (active), 19.3 µM (active) and 24.3 µM (active), respectively.

In the case of `CCC[CH2][Sn]([CH2]CCC)([CH2]CCC)[O]C(=O)c1ccccc1`, the Potency in [1] was 1.95 µM (active); in [2] it was 0.436 µM (active); in assay [3] it was 4.9 µM (active); in [4] it was 0.686 µM (active); in assay [5], 1.23 µM (active); in [6], 1.23 µM (active).

As to `CCCCOCN(C(=O)CCl)c1c(CC)cccc1CC`, the Potency result in assay [1], in assay [2], in [3] and in assay [4] was “inactive” each time.

With `C[C@]12CC[C@@H]3c4ccc(OC(=O)N(CCCl)CCCl)cc4CC[C@H]3[C@@H]1CC[C@@H]2O`, the Potency result in assay [1], in [2], in assay [3], in [4], in assay [5] and in [6] was “inactive” in each case. Besides, in assay [9], the outcome was inactive.

On to `CCOc1cc(C(C)(C)C)ccc1C1COC(c2c(F)cccc2F)=N1` (centres undefined), for which the Potency entry in assay [2], in [3] and in assay [5] was “inactive” each time. Further, the Potency is 33.1 µM (active) in assay [7] and 14.9 µM (active) in assay [6].

On to `N#CC(Cl)Cl`, for which the Potency entry in [1], in assay [2], in assay [4], in assay [7], in assay [5] and in assay [8] was “inactive” throughout. Moreover, the Potency entry in assay [6] was “inactive”. Further, in [9], the molecule was called inactive.

As to `CN(C)C1CSSSC1`, the Potency result in [1], in assay [2], in [3], in assay [4], in [5] and in assay [8] was “inactive” throughout. In addition, the Potency entry in assay [6] was “inactive”.

For `CC(C)OC(=S)S`, the Potency entry in [1], in assay [2], in [3] and in [5] was “inactive” each time. In addition, in assay [7], the Potency was 15.4 µM (active).

Take `Oc1c(Br)c(Br)c(Br)c(Br)c1Br`: the Potency entry in assay [2], in assay [4] and in assay [5] was “inactive” in each case. Also, the Potency in assay [7] is 24.5 µM (active).

On to `CC(=O)[O-].CC(=O)[O-].[Hg+2]`, for which the Potency in assay [1] is 3.09 µM (active); in assay [2], 0.871 µM (active); in assay [3], 0.776 µM (active); in assay [4], 1.22 µM (active); in assay [5], 3.89 µM (active); in assay [6] it was 2.75 µM (active).

For the molecule `CCOC(=O)CC(=O)CCl`, the Potency result in assay [1], in assay [2], in [3], in [5], in [8] and in assay [6] was “inactive” throughout. Moreover, the Potency in [7] is 48.6 µM (active).

Turning to `O=[N+]([O-])c1cc(C(F)(F)F)c(Cl)c([N+](=O)[O-])c1Cl`, the Potency in [1] is 21.9 µM (active); in [2], 54.9 µM (active); in [3], 12.3 µM (active); in [4] it was 27.3 µM (active); in [7] it was 6.11 µM (active); in assay [6] it was 17.4 µM (active).

With `CC(C)[C@H](C(=O)OC(C#N)c1cccc(Oc2ccccc2)c1)c1ccc(OC(F)F)cc1` (some centres undefined), the Potency result in assay [1], in assay [2], in assay [3], in assay [4], in [5] and in [6] was “inactive” each time. Moreover, the result in [9] was inactive.

For the molecule `CCCCCCCCCC[N+](C)(C)CCCCCCCCCC`, the Potency is 15.5 µM (active) in assay [1]; 54.9 µM (active) in assay [2]; 54.9 µM (active) in assay [3]; 21.7 µM (active) in assay [7]; 34.7 µM (active) in assay [5]; 15.5 µM (active) in assay [6].

For `CC1(C)C(/C=C(\Cl)C(F)(F)F)C1C(=O)OC(C#N)c1cccc(Oc2ccccc2)c1` (centres undefined), the Potency entry in [2], in [3], in assay [4], in assay [5], in [8] and in assay [6] was “inactive” in each case.

As to `O=c1oc2ccccc2c(O)c1Cc1c(O)c2ccccc2oc1=O`, the Potency result in [2] and in assay [3] was “inactive” in each case. For the same molecule, in assay [7], the Potency was 7.5 µM (active). Further, in [9], the outcome was inactive.

Take `BrC(Br)C(Br)(Br)Br`: the Potency entry in assay [2], in assay [3], in assay [5] and in [8] was “inactive” throughout.

Consider `Oc1c(Cl)c(Cl)cc(Cl)c1Cl`, for which the Potency result in assay [2], in [3], in assay [5] and in assay [8] was “inactive” throughout. For the same molecule, the Potency in assay [7] is 23.7 µM (active); in assay [6], 7.55 µM (active).

On to `Fc1cccc(Cl)c1CCl`, for which the Potency result in [2], in [4], in assay [7], in assay [5] and in [8] was “inactive” each time. Besides, the result in assay [9] was inactive.

As to `CCCCCCCCCCCCCCC(Br)C(=O)O` (centres undefined), the figures for the Potency in [2] and in assay [3] were 54.9 µM (active) and 38.9 µM (active), respectively. Further, the Potency result in assay [4], in assay [5] and in [8] was “inactive” in each case. Moreover, the molecule was classed as inactive in assay [9].

For `O=S(=O)(c1ccc(Cl)cc1)c1ccc(Cl)cc1`, the Potency entry in [1], in [2], in [3], in [4], in [5] and in [6] was “inactive” each time.

For the molecule `c1ccc2c(c1)[nH]c1cnccc12`, the Potency result in assay [1], in assay [2], in assay [3], in assay [4], in assay [5] and in assay [6] was “inactive” in each case. For the same molecule, in assay [9], the result was inactive.
